Among all 340,000 compounds or so, about 1,000 (0.29%) were called active. Rule as the data show it: inconclusive = inhibition above about 27% without an active follow-up result; inactive = below that. Not all results are given here. Entries with a potency or affinity are not part of this list.
assay: NS1A inhibition, H1N1 influenza, cell based functional assay (AID 504329); settings: percent inhibition, at 12.5 µM, hits give high values

SMILES | inhibition
CCCOc1ccc(CNC(=O)C2CCN(c3nnc(N4CCCC4=O)s3)CC2)cc1 | -2.57% (inactive)
Cc1ccccc1NC(=O)c1c(Cl)nc(C)c(Cl)c1C | -3.05% (inactive)
O=C(NCc1ccncc1)C1CCC(=O)N(CCc2ccc(Cl)cc2)C1 (stereo not drawn) | -3.67% (inactive)
O=C(N/N=C/c1cc([N+](=O)[O-])ccc1O)c1ccncc1 | -34.5% (inactive)
O=C(NCC1CCCO1)C(=O)N/N=C/c1cccc(Cl)c1 (stereo not drawn) | 1.01% (inactive)
Cc1ccc(C(=O)N/N=C\c2cc3c(cc2Br)OCO3)cn1 | -7.88% (inactive)
O=C(NCC1CCCO1)C(=O)N/N=C/c1ccc(O)c(Cl)c1 (stereo not drawn) | 11.2% (inactive)
O=C(CNC(=O)c1ccncc1)N/N=C/c1cc(Br)ccc1O | 2.02% (inactive)
Cc1ccc(/C=N/NC(=O)C(c2ccncc2)N2CCOCC2)cc1 (stereo not drawn) | 3.83% (inactive)
COc1ccc(Br)cc1/C=N/NC(=O)C(c1ccncc1)N1CCOCC1 (stereo not drawn) | 2.7% (inactive)
COc1ccc(C(=O)N/N=C/c2cc(Br)ccc2O)cc1OC | -6.16% (inactive)
COC(=O)c1ccc(N2CCN(C)CC2)c(NC(=O)COc2cccc(C)c2)c1 | 8.25% (inactive)
CC12CCC(=O)N1C(C(=O)Nc1ccccc1N1CCOCC1)CS2 (stereo not drawn) | 1.95% (inactive)
O=C(CCCC(=O)Nc1ccc(Br)cc1)N/N=C/c1ccccc1 | -7.56% (inactive)
CNC(=S)NN=C(C)CCCC(C)=NNC(=S)NC | -24.1% (inactive)
O=C1c2cccc([N+](=O)[O-])c2C(=O)N1C1CCCCC1 | -11.8% (inactive)
CN1CCN(C(=O)CNC(=O)C23CC4CC(CC(C4)C2)C3)CC1 | -0.78% (inactive)
O=C(N/N=C/c1cc(Cl)ccc1O)c1ccc(Br)cc1 | -2.86% (inactive)
O=C(N/N=C/c1coc2ccc(Cl)cc2c1=O)c1ccncc1 | 2.11% (inactive)
O=C(N/N=C/c1cccnc1)c1cccc(Cl)c1 | -19.1% (inactive)
O=C(N/N=C/c1ccc(Cl)cc1Cl)c1ccncc1 | -7.47% (inactive)
COc1ccc(/C=C(\NC(=O)c2ccco2)C(=O)N2CCOCC2)cc1 | 10.3% (inactive)
CCN(CC)Cc1cc(C(C)(C)C)cc(N2CCOCC2)c1O | 3.29% (inactive)
CCc1cc(=O)[nH]c(SCCc2ccccc2)n1 | 1.92% (inactive)
O=C(NC1CCCC1)C1CCCN1C(=O)Nc1ccccc1 (stereo not drawn) | 7.61% (inactive)

SMILES | inhibition
CCOc1cccc(-c2c(C(=O)N/N=C(\C)c3ccncc3)nnn2-c2nonc2N)c1 | 0.12% (inactive)
CCOc1cccc(-c2c(C(=O)N/N=C(\C)c3cccnc3)nnn2-c2nonc2N)c1 | -0.26% (inactive)
N=C1c2ccccc2CN1NC(=O)c1ccc(Br)o1 | -1.62% (inactive)
O=[N+]([O-])c1cccc(Nc2c([N+](=O)[O-])ccc3nonc23)c1 | 11.8% (inactive)
Cc1ccc(Nc2c([N+](=O)[O-])ccc3nonc23)c(C)c1 | 24.2% (inactive)
COc1ccccc1CNC(=O)CSC1=NCCS1 | -11.3% (inactive)
CSc1ccccc1OCc1cc(C(=O)NCCN2CCCC(O)C2)no1 (stereo not drawn) | 14.2% (inactive)
CC(NC(=O)COC(=O)C12CC3CC(CC(Br)(C3)C1)C2)c1ccccc1 (stereo not drawn) | 4.11% (inactive)
O=C(N/N=C/c1c(O)ccc2ccccc12)c1ccc(Br)o1 | -3.25% (inactive)
O=C(N/N=C/c1cccc2ccccc12)c1cccnc1 | -1.84% (inactive)
Cc1ccc(C(=O)N/N=C/c2c(O)ccc3ccccc23)cn1 | -7.55% (inactive)
O=C(N/N=C\c1c(O)ccc2ccccc12)c1ccc(O)cc1 | 3.55% (inactive)
O=C(N/N=C/c1c(O)ccc2ccccc12)c1cccc(C(F)(F)F)c1 | 5.26% (inactive)
O=C(N/N=C\c1c(O)ccc2ccccc12)c1cncc(Br)c1 | -2.66% (inactive)
CCOc1ccc2ccccc2c1/C=N/NC(=O)c1ccncc1 | -4.1% (inactive)
O=C(NN=Cc1c(O)ccc2ccccc12)c1ccc2c(c1)OCO2 | 3.47% (inactive)
COc1ccc(-c2nnnn2-c2ccc(F)cc2F)cc1 | -3.82% (inactive)
COP(=O)(OC)C1(O)C(=O)Nc2ccc(Br)cc21 (stereo not drawn) | -4.97% (inactive)
Nc1c(C(=O)NCc2ccc3c(c2)OCO3)nnn1Cc1ccc(Br)cc1 | 1.55% (inactive)
N#CC(Cc1ccccc1)(Cc1ccccc1)C(=O)NN | -3.45% (inactive)
COC1CCCCC1NS(=O)(=O)c1ccccc1 (stereo not drawn) | 1.39% (inactive)
CC(C)C(=O)NC(c1ccco1)c1ccc2cccnc2c1O (stereo not drawn) | 23.1% (inactive)
CCCCC(=O)NC(c1cccc([N+](=O)[O-])c1)c1ccc2cccnc2c1O (stereo not drawn) | 17.2% (inactive)
COc1ccc(C(NC(C)=O)c2ccc3cccnc3c2O)c(OC)c1 (stereo not drawn) | 20.8% (inactive)
CC(=O)NC(c1ccc2ccccc2c1)c1ccc2cccnc2c1O (stereo not drawn) | 23.8% (inactive)

SMILES | inhibition
CC(=O)NC(c1ccc(C(C)C)cc1)c1ccc2cccnc2c1O (stereo not drawn) | -6.08% (inactive)
CC(C)C(=O)NC(c1cccc([N+](=O)[O-])c1)c1ccc2cccnc2c1O (stereo not drawn) | 17.9% (inactive)
C=CCNC(=O)c1onc(CSc2ccc(F)cc2)c1C(=O)NCC=C | 8.73% (inactive)
CCOCCc1nnc(NC(=O)C2CC(=O)N(c3ccc(OCC)cc3)C2)s1 (stereo not drawn) | -1.86% (inactive)
C[C@@H]1CC[C@@]2(O[C@H](CCO)C[C@H](O)[C@H]2O)O1 | -1.57% (inactive)
CCCSc1nc(-c2ccccc2)cc(C(F)(F)F)c1C#N | -2.3% (inactive)
COc1ccc(N2CCN(C(=O)Cc3ncc(C(F)(F)F)cc3Cl)CC2)cc1 | -8.89% (inactive)
COc1ccc(NS(=O)(=O)c2ccc3c(c2)[C@H]2C=CC[C@H]2[C@@H](c2ccc(C(=O)O)cc2)N3)cc1 | 24.1% (inactive)
O=C(O)c1ccc(NS(=O)(=O)c2ccc3c(c2)C2C=CCC2C(c2ccccc2F)N3)cc1 (stereo not drawn) | 18.1% (inactive)
Cn1nnnc1SCC(=O)N1CCc2ccccc21 | -9.92% (inactive)
O=C1/C(=C/c2ccncc2)N2CCC1CC2 | -8.83% (inactive)
CC(C)CC(=O)Nc1nnc(SCC(=O)NCC2CCCO2)s1 (stereo not drawn) | -4.89% (inactive)
CCc1nnc(NS(=O)(=O)c2ccc(N/C=C\C(=O)c3ccc(C)cc3)cc2)s1 | 2.79% (inactive)
COC(=O)c1ccccc1NC(=O)CSc1ncccn1 | -13.4% (inactive)
Cc1cc(C)nc(NN2C(=O)C=CC2=O)n1 | 0.34% (inactive)
CC(=O)c1ccc(Nc2nc(C)cc(C)n2)cc1 | 0.38% (inactive)
Cn1c(SCC(=O)Nc2nccs2)nnc1-c1ccncc1 | 2.71% (inactive)
CCOC(=O)C(C)Oc1cccc2c(=O)n(CC(=O)NCCc3ccccc3)ccc12 (stereo not drawn) | 0.03% (inactive)
CC(C)C(OC(=O)c1cccs1)C(=O)NCc1ccc2c(c1)OCO2 (stereo not drawn) | -1.71% (inactive)
Cc1cccc(NC(=O)c2ccc3nccnc3c2)c1C | 0.36% (inactive)
COc1cc(NC(=O)c2ccccc2F)c(OC)cc1NC(=O)CN1CCCCC1 | -0.03% (inactive)
N/C(=N\OC(=O)Cc1ccccc1)c1ccccn1 | -5.24% (inactive)
N/C(=N\OC(=O)Cc1ccccc1[N+](=O)[O-])c1ccccn1 | -3.44% (inactive)
Cc1c(OC(C)C(=O)NCC(O)c2ccccc2)ccc2c3c(c(=O)oc12)CCC3 (stereo not drawn) | 3.79% (inactive)
CNC(=O)c1c(NC(=O)c2ccc(S(=O)(=O)N3CCCCC3C)cc2)sc2c1CCN(C)C2 (stereo not drawn) | -4.17% (inactive)

SMILES | inhibition
CCc1ccc(Nc2n[n+](-c3ccccc3)c(-c3cccc(Cl)c3Cl)s2)cc1 | -1.96% (inactive)
Fc1ccc(-[n+]2nc(Nc3ccccc3)sc2-c2cccc(Cl)c2Cl)cc1 | 1.31% (inactive)
CCc1ccc(Nc2n[n+](-c3ccccc3)c(-c3cccc(C)c3)s2)cc1 | -15% (inactive)
Fc1ccc(-[n+]2nc(Nc3ccccc3)sc2-c2c3ccccc3cc3ccccc23)cc1 | 10.5% (inactive)
COc1ccc(S(=O)(=O)CCC(=O)N2CC(=O)N(CCc3ccccc3)C(=O)C2)cc1 | -13.4% (inactive)
CSc1ncc(/C=C2/C(=O)NC(=O)N(C)C2=O)cn1 | 6.14% (inactive)
CC1Cc2ccccc2N1C(=O)c1ccc2c(c1)OCO2 (stereo not drawn) | -9.71% (inactive)
CCCOc1cccc(OCC(=O)Nc2nc3ccccc3[nH]2)c1 | -2.2% (inactive)
CC(C)/C=C1\CC/C(=C\c2ccc(N(C)C)cc2)C1=O | -9.13% (inactive)
CN(C)c1ccc(/C=C2\CCC/C(=C\c3ccccc3)C2=O)cc1 | -5.05% (inactive)
O=C1C(=O)N(CCCn2ccnc2)C(c2ccc(Cl)cc2)/C1=C(\O)c1ccc2c(c1)OCCO2 (stereo not drawn) | 4.67% (inactive)
Cc1ccc(SCC(=O)NCCc2ccccc2)cc1 | 4.08% (inactive)
O=C(Nc1ccc2c(c1)OCO2)C1COc2ccccc2O1 (stereo not drawn) | -3.64% (inactive)
O=C(Nc1cc([N+](=O)[O-])c2[nH]c(=O)c3ccccc3c2c1)C(F)(F)F | 1.69% (inactive)
c1ccc(CN2CCC(CNc3ncnc4ccccc34)C2)cc1 (stereo not drawn) | -2.71% (inactive)
O=C(CC1CC2CCC1C2)Nc1nc(-c2ccccn2)cs1 (stereo not drawn) | -17.9% (inactive)
CC1(c2ccccc2)NC(=O)N(CC(=O)Nc2nc(-c3ccccn3)cs2)C1=O (stereo not drawn) | 17.7% (inactive)
O=C(Nc1nc(-c2ccccn2)cs1)C1CCCC1 | -0.49% (inactive)
O=C(CN1C(=O)C2CCCCC2C1=O)Nc1nc(-c2ccc(F)cc2)cs1 (stereo not drawn) | -0.75% (inactive)
O=C(CCN1C(=O)C2CCCCC2C1=O)Nc1nc(-c2ccccc2)cs1 (stereo not drawn) | 12.8% (inactive)
O=C(CN1C(=O)CCC1=O)Nc1nc(-c2cccs2)cs1 | -13.6% (inactive)
O=C(Nc1nc(-c2ccccn2)cs1)C1CC1 | 15.6% (inactive)
O=C(CN1C(=O)CCC1=O)Nc1nc(-c2ccc3ccccc3c2)cs1 | -4.5% (inactive)

From PubChem BioAssay AID504329 (Southern Research Specialized Biocontainment Screening …, 2011)
